Experimental data from PubChem BioAssay AID1159580 (chemical genetic matrix, 2015).
Values joined by “and” are separate entries in the source; they are usually repeats but may differ in a detail not shown here. Equal entries are not always repeated. The campaign covered roughly 5,500 compounds. About 2,000 (36%) were called active. About 18% were inconclusive and are not listed. Cut-off read from the data, not from the text of the source: active = normalized growth mostly below about 0.91 (no sharp cut-off); inconclusive = no clear call, values can overlap the other calls; inactive = mostly above about 0.92. The list shows a part of the results.

Assay: chemical genetic growth profiling, strain panel (AID 1159580);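 note: tested at 20 µM; growth read once vehicle control cultures reached saturation at 30 °C; 1 = growth at the plate median or of vehicle wells; lower values mean less growth of the strain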
Conditions: S. cerevisiae deletion strains, growth OD

Measured: normalized growth

NS(=O)(=O)c1cc2c(cc1Cl)NC(C(Cl)Cl)NS2(=O)=O (configuration not stated)
inactive: locus YAL021C, strain ccr4, active compounds read low 0.977 | locus YAL026C, strain drs2, active compounds read low 0.968 | locus YAL030W, strain snc1, active compounds read low 0.978 | locus YBL061C, strain skt5, active compounds read low 0.985 | locus YBR009C, strain hhf1, active compounds read low 0.919 | locus YBR021W, strain FUR4, active compounds read low 1.01 | locus YBR023C, strain chs3, active compounds read low 0.978 | locus YBR171W, strain sec66, active compounds read low 0.972 | locus YBR229C, strain ROT2, active compounds read low 1.01 | locus YBR231C, strain swc5, active compounds read low 0.979 | locus YBR279W, strain paf1, active compounds read low 0.984 | locus YCL011C, strain gbp2, active compounds read low 0.96 | locus YCL016C, strain dcc1, active compounds read low 0.967 | locus YCL029C, strain bik1, active compounds read low 1.02 | locus YCL069W, strain vba3, active compounds read low 0.988 | locus YCR088W, strain abp1, active compounds read low 0.96 | locus YDL005C, strain med2, active compounds read low 0.974 | locus YDL035C, strain GPR1, active compounds read low 0.991 | locus YDL040C, strain nat1, active compounds read low 0.986 | locus YDL074C, strain BRE1, active compounds read low 1.01 | locus YDL101C, strain DUN1, active compounds read low 1 | locus YDL134C, strain PPH21, active compounds read low 1.02 | locus YDL185W, strain tfp1, active compounds read low 1.02 | locus YDL192W, strain arf1, active compounds read low 1.02 | locus YDR001C, strain nth1, active compounds read low 0.957 | locus YDR069C, strain doa4, active compounds read low 0.989 | locus YDR101C, strain arx1, active compounds read low 1.01 | locus YDR137W, strain rgp1, active compounds read low 0.97 | locus YDR150W, strain NUM1, active compounds read low 1.01 | locus YDR159W, strain sac3, active compounds read low 0.918 | locus YDR162C, strain NBP2, active compounds read low 1.01 | locus YDR195W, strain ref2 0.992 | locus YDR297W, strain sur2, active compounds read low 0.984 | locus YDR318W, strain mcm21, active compounds read low 1.02 | locus YDR334W, strain swr1, active compounds read low 0.979 | locus YDR335W, strain msn5, active compounds read low 0.963 | locus YDR388W, active compounds read low 1.02 | locus YDR392W, strain spt3, active compounds read low 0.917 | locus YDR502C, strain sam2, active compounds read low 1.01 | locus YEL003W, strain gim4, active compounds read low 0.976 | locus YEL037C, strain rad23, active compounds read low 0.98 | locus YEL061C, strain CIN8 (second series), active compounds read low 0.971 | locus YEL061C, strain CIN8, active compounds read low 1.01 | locus YER015W, strain faa2, active compounds read low 0.977 | locus YER016W, strain bim1, active compounds read low 0.926 | locus YER110C, active compounds read low 1.02 | locus YER111C, strain swi4, active compounds read low 0.982 | locus YER155C, strain BEM2 (second series), active compounds read low 1.03 | locus YER155C, strain BEM2, active compounds read low 1.01 | locus YER167W, strain BCK2, active compounds read low 1.01 | locus YFR010W, strain ubp6, active compounds read low 0.984 | locus YGL078C, strain dbp3, active compounds read low 1.01 | locus YGL086W, strain mad1, active compounds read low 1.01 | locus YGL167C, strain pmr1, active compounds read low 0.963 | locus YGL173C, strain kem1, active compounds read low 0.998 | locus YGL227W, strain vid30, active compounds read low 0.98 | locus YGL240W, strain doc1, active compounds read low 0.99 | locus YGL248W, strain PDE1, active compounds read low 0.997 | locus YGL253W, strain hxk2, active compounds read low 0.976 | locus YGR135W, strain pre9, active compounds read low 1.01 | locus YGR252W, strain gcn5, active compounds read low 0.991 | locus YHR013C, strain ard1, active compounds read low 0.914 | locus YHR027C, strain rpn1, active compounds read low 0.975 | locus YHR030C, strain SLT2, active compounds read low 1.01 and 0.993 | locus YHR079C, strain IRE1 (second series), active compounds read low 1.01 | locus YHR079C, strain IRE1, active compounds read low 0.989 | locus YHR094C, strain hxt1, active compounds read low 1.01 | locus YHR129C, strain ARP1, active compounds read low 0.993 | locus YHR142W, strain chs7, active compounds read low 0.981 | locus YHR200W, strain rpn10, active compounds read low 1.01 | locus YIL066C, strain RNR3, active compounds read low 1.02 | locus YIL073C, strain SPO22, active compounds read low 1.06 | locus YIL125W, strain kgd1, active compounds read low 1.01 | locus YIR030C, strain dcg1, active compounds read low 1.02 | locus YJL092W, strain hpr5, active compounds read low 0.987 | locus YJL095W, strain BCK1 (second series), active compounds read low 0.973 | locus YJL095W, strain BCK1, active compounds read low 0.991 and 0.983 | locus YJL115W, strain asf1, active compounds read low 0.963 | locus YJL129C, strain trk1, active compounds read low 0.968 | locus YJL134W, strain LCB3, active compounds read low 1.01 | locus YJL154C, strain vps35, active compounds read low 0.978 | locus YJL164C, strain tpk1, active compounds read low 0.94 | locus YJL166W, strain qcr8, active compounds read low 0.993 | locus YJL168C, strain set2, active compounds read low 1.01 | locus YJL187C, strain SWE1 (second series), active compounds read low 1.01 | locus YJR043C, strain POL32, active compounds read low 1 | locus YJR066W, strain TOR1, active compounds read low 0.931
